Data taken from PubChem BioAssay (NCATS).
Inconclusive results are not listed. Active and inactive are the calls of the source. Unless noted, the call rests on the fitted dose curve; in most records, active means well fitted curve in the direction sought with a large enough effect; inconclusive means small, poorly fitted or top-dose-only effect, or another doubt; inactive means no such curve, though single readings can be large; an effect the other way counts as inactive or inconclusive.

Experiments:
[1] = Cytometric Cell-Based qHTS for Inhibitors of the mTORC1 Signaling Pathway in MEF (Tsc2-/-, p53-/-) Cells (AID 2660);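 further: percent of cells above a phospho-rpS6 to PI ratio cutoff in each well; series mostly up to about 38 µM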
How it was run: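 Tsc2-/-, p53-/- MEFs (empty vector) exposed to compound 24 h at 37 C, fixed, stained with Alexa-488 anti-phospho-rpS6 Ser235/236 and propidium iodide. Acumen laser scanning; phospho-S6/PI ratio thresholded against 7.5 nM rapamycin, reported as % positive cells.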

[2] = High Content Imaging Cell-Based qHTS for Inhibitors of the mTORC1 Signaling Pathway in MEF (Tsc2-/-, p53-/-) Cells (AID 2666);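 further: percent of cells scored positive for phospho-rpS6 Ser235/236 immunostaining by imaging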
How it was run: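 Read-out: % positive cells per well, with thresholds from highest- and lowest-signal wells, based on phospho-rpS6 (Ser235/236) intensity normalized to Hoechst nuclear stain. Cells: Tsc2-/-, p53-/- MEFs carrying empty vector; compound 24 hrs, 37 degree Celsius.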

[3] = High Content Imaging Cell-Based qHTS for Inhibitors of the mTORC1 Signaling Pathway in MEF Cells (AID 2667);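 further: Tsc2-/- p53-/- MEFs stably re-expressing wild-type Tsc2 exposed 24 h; series mostly up to about 38 µM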
How it was run: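 MEF (Tsc2-/-, p53-/-, WT Tsc2 re-expressed); cpd 24 h, 37 °C; PFA fix; Alexa-488 anti-p-rpS6 Ser235/236, PI, Hoechst; IN Cell imaging; Hoechst/Alexa-488 intensity ratio; % active cells, thresholds set from rapamycin and DMSO wells.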

[4] = Cytometry Cell-Based qHTS for Inhibitors of the mTORC1 Signaling Pathway in MEF cells (AID 2668);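 further: Tsc2-/- p53-/- mouse embryonic fibroblasts stably re-expressing wild-type Tsc2; percent cells positive for phospho-rpS6 Ser235/236 relative to propidium iodide stain; series mostly up to about 38 µM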
How it was run: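 Phospho-rpS6 (Ser235/236) immunofluorescence over PI signal, scored as % positive cells using thresholds from 7.5 nM rapamycin and DMSO wells, after 24 h compound exposure of WT-Tsc2-rescued Tsc2-/-, p53-/- MEFs. PI cell count recorded for viability.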

[5] = Validation screen for small molecules that induce DNA re-replication in MCF 10A normal breast cells (AID 463097); further: nearly all actives have a fitted effect of over 60% in size
How it was run: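 Read-out is Hoechst total nuclear intensity by fluorescence scanning imager, flagging increased high-DNA-content nuclei. Compounds were incubated with MCF 10A cells for 48 hr (37 C, 5% CO2) before 40 min staining.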

[6] = target: Ubiquitin carboxyl-terminal hydrolase 2 (Homo sapiens) (UniProt O75604); experiment: qHTS Validation Assay for Inhibitors of Ubiquitin-specific Protease USP2a Using CHOP2 as the Reporter (AID 463106)
Chain of Ubiquitin carboxyl-terminal hydrolase 2 (Homo sapiens) (O75604 whole entry, looked up): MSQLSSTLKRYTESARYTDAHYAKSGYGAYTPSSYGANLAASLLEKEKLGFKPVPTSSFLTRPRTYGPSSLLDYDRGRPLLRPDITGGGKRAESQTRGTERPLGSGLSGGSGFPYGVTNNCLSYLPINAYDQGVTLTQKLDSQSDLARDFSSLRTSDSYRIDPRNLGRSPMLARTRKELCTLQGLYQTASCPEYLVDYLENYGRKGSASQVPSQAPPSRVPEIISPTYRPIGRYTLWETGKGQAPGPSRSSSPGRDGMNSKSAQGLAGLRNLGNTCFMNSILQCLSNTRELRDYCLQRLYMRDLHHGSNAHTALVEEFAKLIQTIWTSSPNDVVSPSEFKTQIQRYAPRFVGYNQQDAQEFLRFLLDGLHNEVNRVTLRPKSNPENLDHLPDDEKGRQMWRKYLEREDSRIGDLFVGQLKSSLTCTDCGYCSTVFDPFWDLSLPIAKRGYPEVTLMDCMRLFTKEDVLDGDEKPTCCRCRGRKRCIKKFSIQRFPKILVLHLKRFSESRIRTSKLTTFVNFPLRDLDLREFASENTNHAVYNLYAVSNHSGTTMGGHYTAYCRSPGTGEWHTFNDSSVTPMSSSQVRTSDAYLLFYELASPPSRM
How it was run: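 USP2 core (10nM final) was preincubated with compound for 30min at RT in 20mM Tris-HCl pH 8.0, 2mM CaCl2, 2mM beta-mercaptoethanol, 0.05% CHAPS. Ub-CHOP2 and reporter substrate (25nM each) were added, and fluorescence (Ex 485/Em 531nm) was read after 60min.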

[7] = target: DNA polymerase III PolC-type (Bacillus subtilis (strain 168)) (UniProt P13267); experiment: qHTS Validation Assay for the Inhibitors of DNA Replication in Gram-Positive Bacteria (AID 485295);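 further: reconstituted holoenzyme with PolC plus beta clamp SSB and primase; PicoGreen fluorescence of double-stranded DNA made on primed circular M13 template; series mostly up to about 57 µM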
Chain of DNA polymerase III PolC-type (Bacillus subtilis (strain 168)) (P13267 whole entry, looked up): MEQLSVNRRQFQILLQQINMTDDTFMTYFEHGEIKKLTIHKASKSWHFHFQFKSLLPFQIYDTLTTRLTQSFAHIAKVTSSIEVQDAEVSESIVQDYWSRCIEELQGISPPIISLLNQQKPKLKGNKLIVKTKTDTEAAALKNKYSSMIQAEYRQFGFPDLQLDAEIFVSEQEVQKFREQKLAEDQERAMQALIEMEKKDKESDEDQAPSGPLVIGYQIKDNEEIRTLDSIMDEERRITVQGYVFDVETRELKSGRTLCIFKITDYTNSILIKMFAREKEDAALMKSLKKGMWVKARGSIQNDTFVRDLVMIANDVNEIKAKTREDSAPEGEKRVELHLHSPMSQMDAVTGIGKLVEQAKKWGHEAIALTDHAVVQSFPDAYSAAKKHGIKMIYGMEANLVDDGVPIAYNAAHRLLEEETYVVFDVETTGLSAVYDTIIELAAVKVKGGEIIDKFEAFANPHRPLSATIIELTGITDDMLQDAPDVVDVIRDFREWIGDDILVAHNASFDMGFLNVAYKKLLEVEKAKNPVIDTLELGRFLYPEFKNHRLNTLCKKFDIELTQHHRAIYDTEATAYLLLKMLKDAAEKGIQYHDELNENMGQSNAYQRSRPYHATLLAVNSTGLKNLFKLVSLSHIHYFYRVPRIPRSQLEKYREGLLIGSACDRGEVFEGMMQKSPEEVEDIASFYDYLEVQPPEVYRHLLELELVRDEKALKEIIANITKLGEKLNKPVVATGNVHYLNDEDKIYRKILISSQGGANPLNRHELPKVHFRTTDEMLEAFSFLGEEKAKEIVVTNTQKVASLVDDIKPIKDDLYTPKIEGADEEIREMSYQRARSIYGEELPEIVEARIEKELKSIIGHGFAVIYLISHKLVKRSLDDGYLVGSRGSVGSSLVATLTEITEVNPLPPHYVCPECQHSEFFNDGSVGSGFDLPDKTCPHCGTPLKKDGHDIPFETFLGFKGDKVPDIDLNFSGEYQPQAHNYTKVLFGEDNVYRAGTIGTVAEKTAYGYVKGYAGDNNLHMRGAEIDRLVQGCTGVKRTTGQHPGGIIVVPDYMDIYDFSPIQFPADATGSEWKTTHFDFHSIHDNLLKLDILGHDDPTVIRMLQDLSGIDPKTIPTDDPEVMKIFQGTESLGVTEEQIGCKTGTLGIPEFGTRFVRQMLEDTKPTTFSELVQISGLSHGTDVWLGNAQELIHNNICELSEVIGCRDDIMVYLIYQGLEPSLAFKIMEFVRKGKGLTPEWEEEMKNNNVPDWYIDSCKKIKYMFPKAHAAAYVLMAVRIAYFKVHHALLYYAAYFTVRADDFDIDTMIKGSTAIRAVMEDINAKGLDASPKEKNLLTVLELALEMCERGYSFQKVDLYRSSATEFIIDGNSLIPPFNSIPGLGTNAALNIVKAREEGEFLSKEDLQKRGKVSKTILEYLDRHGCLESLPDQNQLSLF
How it was run: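 Double-stranded DNA product detected by PicoGreen fluorescence after EDTA quench. Compound incubated with B. subtilis holoenzyme (PolC, beta subunit, SSB, primase) before substrate addition; primed replication of M13Gori with dNTPs and NTPs at room temperature; DMSO defines 0% inhibition.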

[8] = target: Tumor susceptibility gene 101 protein (Homo sapiens) (UniProt Q99816); experiment: qHTS Validation Assay for Iinhibitors of HIV-1 Budding by Blocking the Interaction of PTAP/TSG101 (AID 485342; calls by dose curve)
Chain of Tumor susceptibility gene 101 protein (Homo sapiens) (Q99816 whole entry, looked up, the tested form may be a part): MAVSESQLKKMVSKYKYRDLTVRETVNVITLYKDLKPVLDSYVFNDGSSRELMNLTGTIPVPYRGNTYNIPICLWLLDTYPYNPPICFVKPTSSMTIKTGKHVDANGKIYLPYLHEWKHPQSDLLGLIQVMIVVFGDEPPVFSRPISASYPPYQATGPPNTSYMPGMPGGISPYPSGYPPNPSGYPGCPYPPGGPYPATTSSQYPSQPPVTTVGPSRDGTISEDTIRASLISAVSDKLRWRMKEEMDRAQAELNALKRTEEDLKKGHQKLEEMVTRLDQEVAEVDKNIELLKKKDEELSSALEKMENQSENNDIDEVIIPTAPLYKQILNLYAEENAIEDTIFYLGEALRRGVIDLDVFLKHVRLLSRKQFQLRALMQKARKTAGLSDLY
How it was run: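 Fluorescence polarization of 50 nM FITC-PTAP peptide bound to 10 uM Tsg101 binding domain was read after 20 min room-temperature incubation with compounds, in 10 mM HEPES pH 7.5, 0.15 M NaCl, 0.01% Tween 20.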

[9] = qHTS Validation Assay to Find Inhibitors of Chronic Active B-Cell Receptor Signaling (AID 485345; active means well fitted curve in the direction sought with a large enough effect in the main read-out, with a control signal flat, not every such curve was filed as active)
How it was run: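 TMD8 ABC-DLBCL cells with dox-inducible green luciferase–IκBα fusion and red native luciferase; compounds 46 uM–3 nM, 4 h at 37C with doxycycline in 0.5% FBS IMDM. Green/red ratio normalized to basal and 10 uM MG-132.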

Measured: Potency

O=c1ccn([C@@H]2O[C@H](COP(=O)(O)OP(=O)(O)O)[C@@H](O)[C@H]2O)c(=O)[nH]1
inactive: all assays above

O=C(O)Cc1c[nH]c2ccc(O)cc12
not listed: [9]
inactive: all other assays above

C[C@@]1(C2CCCC2)Cc2cc(OCC(=O)O)c(Cl)c(Cl)c2C1=O
inactive: all assays above

Cn1c(=O)c2[nH]c(-c3ccc(S(=O)(=O)O)cc3)nc2n(C)c1=O
not listed: [9]
inactive: all other assays above

CCCn1c(=O)c2[nH]c(-c3ccc(S(=O)(=O)O)cc3)nc2n(CCC)c1=O
not listed: [9]
inactive: all other assays above

NCCS(=O)O
inactive: all assays above

COc1cccc(OC)c1OCCNCC1CSc2ccccc2O1 (stereo unspecified)
not listed: [9]
inactive: all other assays above

CC(N)=O
inactive: all assays above

CC1CCN=C(N)S1 (stereo unspecified)
inactive: all assays above

Oc1cc(O)c2c(c1)O[C@H](c1ccc(O)c(O)c1)[C@@H](O)C2
inactive: all assays above

Cn1c(=O)c2[nH]c(C3CCCC3)nc2n(C)c1=O
not listed: [9]
inactive: all other assays above

NC1(C(=O)O)CCCCC1
inactive: all assays above

CN[C@H](CC(=O)O)C(=O)O
inactive: all assays above

CN1C2CCC1CC(OC(c1ccccc1)c1ccccc1)C2 (stereo unspecified)
inactive: all assays above

CC[C@H](NC(=O)c1c(C)c(-c2ccccc2)nc2ccccc12)c1ccccc1
inactive: all assays above

NC1C=CC=C(C(=O)O)C1 (stereo unspecified)
inactive: all assays above

CC(N)(C(=O)O)c1ccc(C(=O)O)cc1 (stereo unspecified)
not listed: [8]
inactive: all other assays above

NC1CONC1=O (stereo unspecified)
inactive: all assays above

CN(C)C(=O)/N=N/C(=O)N(C)C
not listed: [8]
inactive: all other assays above

CC(/C=C/c1cccc(Oc2ccc(F)cc2)c1)N(O)C(N)=O (stereo unspecified)
inactive: all assays above

CC1=C(C(=O)O)N2C(=O)[C@@H](NC(=O)C(N)C3=CCC=CC3)[C@H]2SC1 (stereo partly specified)
inactive: all assays above

NC(=O)CC[C@H](N)C(=O)O
inactive: all assays above

O=C(O)C1CN(CCCP(=O)(O)O)CCN1 (stereo unspecified)
inactive: all assays above

NC(=O)c1ccccc1
inactive: all assays above

Cn1cc(C(=O)OCC2CCN(CCNS(C)(=O)=O)CC2)c2ccccc21
inactive: all assays above

O=C(O)C1=CCNCC1
inactive: all assays above

CC[N+](CC)(CC)CC(=O)Nc1c(C)cccc1C
inactive: all assays above
